According to PubChem BioAssay (NCI):
Compounds without any hit were thinned out: in the full panel of roughly 79,000, 15% have a hit. Activity calls are given as the source filed them. Rule as the data show it: active = growth inhibition above about 70%; inactive = the rest.

Assay: NCI Yeast Anticancer Drug Screen. Data for the cln2 rad14 strain (AID 165);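 also: 0% = growth equal to vehicle treated cultures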
Settings: S. cerevisiae cln2 rad14 strain, at 5.0 µM (retest, dose inferred, filed as 0.5), active compounds read high
Method in brief: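 Readout is yeast growth inhibition versus vehicle-treated controls, using a strain with cln2 and rad14 alterations exposed to compound.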

Compound | growth inhibition
CCCCCCCCc1ccc2c3ccccc3c3ccccc3c2c1 | -1% (inactive)
O=C1C(=O)c2ccc(Br)cc2C(O)=C1C(c1ccccc1)c1ccccc1 | 24% (inactive)
CN(C)Cc1ccc2[nH]c3c(c2c1)CCCC3 | 0% (inactive)
COc1ccc(NC(=O)Nc2ccc(Cl)cc2)nn1 | -14% (inactive)
CO/N=C/c1cc(NC(=S)c2ccoc2C)ccc1Cl | -26% (inactive)
O=C(Sc1c(-c2ccccc2)c(=O)n(-c2ccccc2)c(=S)n1-c1ccccc1)c1cccs1 | 25% (inactive)
O=C1/C(=C/c2ccc(F)cc2)CNC/C1=C\c1ccc(F)cc1 | 35% (inactive)
O=c1cc2cccccc-2cc1O | -43% (inactive)
Oc1c(Br)cc(Br)cc1-c1ccccc1 | -5% (inactive)
C(=[CH]/[Sn]([c]1ccccc1)([c]1ccccc1)[c]1ccccc1)/c1ccccc1 | 92% (active)
CCCCCCCCCN1CCNC1=S | -18% (inactive)
O=C1C/C(=C\c2ccccc2)C(=O)c2ccccc2N1 | 1% (inactive)
CN(C)C(=O)Nc1ccc(Cc2ccc(NC(=O)N(C)C)cc2)cc1 | 5% (inactive)
C=C1CC(C)(COc2ccc3c(C)c(Cl)c(=O)oc3c2)OC1=O (stereo not given) | -15% (inactive)
CC[C@@]1(OP(=O)(O)O)C(=O)OCc2c1cc1n(c2=O)Cc2cc3ccccc3nc2-1 | -11% (inactive)
O=S(=O)(Sc1ccccc1)C(c1ccccc1)c1ccccc1 | 1% (inactive)
CCOC(=O)c1c(N)sc2c1CCCCC2 | -53% (inactive)
CCCCCCCCCCCCCCNCCN | 27% (inactive)
CCCN(CCC)CCNc1ccc(C)c2sc3ccccc3c(=O)c12 | 19% (inactive)
CC1CC2(C)ON=C(c3ccccc3)N2c2ccccc2S1 (stereo not given) | -6% (inactive)

Compound | growth inhibition
COc1ccc(N=NN2CCCC2)cc1 | 46% (inactive)
S=C(Nc1ccccc1)NC1CC2C=CC1CC2 (stereo not given) | -23% (inactive)
C=CCOC(=O)C(O)C(CC)CCCCC (stereo not given) | 10% (inactive)
NC(=O)c1ccccc1C(=O)O | 2% (inactive)
CS(=O)(=O)c1cc(=O)c2ccccc2s1 | 10% (inactive)
O=C([O][Sb]([O]C(=O)C(Cl)(Cl)Cl)([c]1ccccc1)([c]1ccccc1)[c]1ccccc1)C(Cl)(Cl)Cl | -5% (inactive)
CCCCCCCCCCCCCCCCCCOP(=O)([O-])OCC[N+](C)(C)C | 15% (inactive)
Nc1ccc(SCCCc2c(N)nc(N)nc2N)cc1 | -16% (inactive)
O=C1C=CC(=O)c2c1cc1ccccc1c2O | 6% (inactive)
CCN(CC)CC(O)CNc1ccc(NCC(O)CCl)c2c1C(=O)c1ccccc1C2=O (stereo not given) | 97% (active)
N#Cc1c(N)nc2c(N=Nc3ccccc3)c(N)nn2c1Nc1ccccc1 | 1% (inactive)
CC(O)c1c2ccccc2cc2ccccc12 (stereo not given) | -32% (inactive)
Cc1ccccc1NC(=O)C1C(=O)N(c2ccccc2C)C(=O)/C1=N/O (stereo not given) | -6% (inactive)
O=Cc1ccc(-c2nccc3c2[nH]c2ccccc23)o1 | 12% (inactive)
C=CC(C)(CCC=C(C)C)OC(=O)Nc1ccccc1 (stereo not given) | -2% (inactive)
Oc1ccc(-c2nnc(-c3ccc(Cl)cc3Cl)o2)cc1 | 2% (inactive)
C/C=C1\CC(C)(CC)C(C#N)(C#N)C(N)=C1C#N (stereo not given) | -9% (inactive)
Cc1nc(-c2ccccc2)nc2c1nc(C(C)C)n2Nc1ccccc1 | -9% (inactive)
Cc1csc2c1C(=O)c1ccsc1C2=O | 31% (inactive)
COc1cc(Nc2ccc(Oc3ccc(O)cc3)cc2)c2ncccc2c1 | 2% (inactive)

Same assay, conditions: S. cerevisiae cln2 rad14 strain, at 50.0 µM (retest, dose inferred, filed as 5.0), active compounds read high

Compound | growth inhibition
CCCCCCCCc1ccc2c3ccccc3c3ccccc3c2c1 | -12% (inactive)
O=C1C(=O)c2ccc(Br)cc2C(O)=C1C(c1ccccc1)c1ccccc1 | 63% (inactive)
CN(C)Cc1ccc2[nH]c3c(c2c1)CCCC3 | 72% (active)
COc1ccc(NC(=O)Nc2ccc(Cl)cc2)nn1 | -8% (inactive)
CO/N=C/c1cc(NC(=S)c2ccoc2C)ccc1Cl | 10% (inactive)
O=C(Sc1c(-c2ccccc2)c(=O)n(-c2ccccc2)c(=S)n1-c1ccccc1)c1cccs1 | 92% (active)
O=C1/C(=C/c2ccc(F)cc2)CNC/C1=C\c1ccc(F)cc1 | 43% (inactive)
O=c1cc2cccccc-2cc1O | 89% (active)
Oc1c(Br)cc(Br)cc1-c1ccccc1 | 100% (active)
C(=[CH]/[Sn]([c]1ccccc1)([c]1ccccc1)[c]1ccccc1)/c1ccccc1 | 86% (active)
CCCCCCCCCN1CCNC1=S | 40% (inactive)
O=C1C/C(=C\c2ccccc2)C(=O)c2ccccc2N1 | 6% (inactive)
CN(C)C(=O)Nc1ccc(Cc2ccc(NC(=O)N(C)C)cc2)cc1 | -4% (inactive)
C=C1CC(C)(COc2ccc3c(C)c(Cl)c(=O)oc3c2)OC1=O (stereo not given) | 92% (active)
CC[C@@]1(OP(=O)(O)O)C(=O)OCc2c1cc1n(c2=O)Cc2cc3ccccc3nc2-1 | -58% (inactive)
O=S(=O)(Sc1ccccc1)C(c1ccccc1)c1ccccc1 | 28% (inactive)
CCOC(=O)c1c(N)sc2c1CCCCC2 | -52% (inactive)
CCCCCCCCCCCCCCNCCN | 97% (active)
CCCN(CCC)CCNc1ccc(C)c2sc3ccccc3c(=O)c12 | 99% (active)
CC1CC2(C)ON=C(c3ccccc3)N2c2ccccc2S1 (stereo not given) | 97% (active)

Compound | growth inhibition
COc1ccc(N=NN2CCCC2)cc1 | 56% (inactive)
S=C(Nc1ccccc1)NC1CC2C=CC1CC2 (stereo not given) | -11% (inactive)
C=CCOC(=O)C(O)C(CC)CCCCC (stereo not given) | 31% (inactive)
NC(=O)c1ccccc1C(=O)O | 1% (inactive)
CS(=O)(=O)c1cc(=O)c2ccccc2s1 | 99% (active)
O=C([O][Sb]([O]C(=O)C(Cl)(Cl)Cl)([c]1ccccc1)([c]1ccccc1)[c]1ccccc1)C(Cl)(Cl)Cl | 55% (inactive)
CCCCCCCCCCCCCCCCCCOP(=O)([O-])OCC[N+](C)(C)C | 89% (active)
Nc1ccc(SCCCc2c(N)nc(N)nc2N)cc1 | -17% (inactive)
O=C1C=CC(=O)c2c1cc1ccccc1c2O | 44% (inactive)
CCN(CC)CC(O)CNc1ccc(NCC(O)CCl)c2c1C(=O)c1ccccc1C2=O (stereo not given) | 97% (active)
N#Cc1c(N)nc2c(N=Nc3ccccc3)c(N)nn2c1Nc1ccccc1 | 5% (inactive)
CC(O)c1c2ccccc2cc2ccccc12 (stereo not given) | 50% (inactive)
Cc1ccccc1NC(=O)C1C(=O)N(c2ccccc2C)C(=O)/C1=N/O (stereo not given) | 6% (inactive)
O=Cc1ccc(-c2nccc3c2[nH]c2ccccc23)o1 | 16% (inactive)
C=CC(C)(CCC=C(C)C)OC(=O)Nc1ccccc1 (stereo not given) | 6% (inactive)
Oc1ccc(-c2nnc(-c3ccc(Cl)cc3Cl)o2)cc1 | 86% (active)
C/C=C1\CC(C)(CC)C(C#N)(C#N)C(N)=C1C#N (stereo not given) | -3% (inactive)
Cc1nc(-c2ccccc2)nc2c1nc(C(C)C)n2Nc1ccccc1 | 33% (inactive)
Cc1csc2c1C(=O)c1ccsc1C2=O | 98% (active)
COc1cc(Nc2ccc(Oc3ccc(O)cc3)cc2)c2ncccc2c1 | 22% (inactive)
